Test results from PubChem BioAssay AID1159580 (chemical genetic matrix, 2015).
Hit rate of the full screen: of about 5,500 compounds, about 2,000 (36%) were called active. Roughly 18% stayed inconclusive and do not appear here. No stated cut-off is given here; in the data, active means normalized growth mostly below about 0.91 (no sharp cut-off); inconclusive means no clear call, values can overlap the other calls; inactive means mostly above about 0.92. The list shows a part of the results.

Assay: chemical genetic growth profiling, strain panel (AID 1159580);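 further: tested at 20 µM; growth read once vehicle control cultures reached saturation at 30 °C; 1 = growth at the plate median or of vehicle wells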
Settings: growth OD

Measured: normalized growth

CN(C)[C@@H]1C(=O)C(C(N)=O)=C(O)[C@@]2(O)C(=O)C3=C(O)c4c(O)cccc4[C@@](C)(O)[C@H]3[C@H](O)[C@@H]12
inactive: S. cerevisiae deletion strains, locus YJR075W, strain HOC1, stronger effect = lower value 1.01 | S. cerevisiae deletion strains, locus YKL009W, strain mrt4, stronger effect = lower value 0.996 | S. cerevisiae deletion strains, locus YKL068W, stronger effect = lower value 0.997 | S. cerevisiae deletion strains, locus YKL085W, strain MDH1 (second series), stronger effect = lower value 0.999 | S. cerevisiae deletion strains, locus YKL085W, strain MDH1, stronger effect = lower value 0.999 | S. cerevisiae deletion strains, locus YKL160W, strain elf1, stronger effect = lower value 1.02 | S. cerevisiae deletion strains, locus YKL190W, strain CNB1, stronger effect = lower value 1.01 | S. cerevisiae deletion strains, locus YKR001C, strain vps1, stronger effect = lower value 0.989 | S. cerevisiae deletion strains, locus YKR026C, strain gcn3, stronger effect = lower value 1.01 | S. cerevisiae deletion strains, locus YKR091W, strain srl3, stronger effect = lower value 1.02 | S. cerevisiae deletion strains, locus YLL001W, strain dnm1, stronger effect = lower value 1.02 | S. cerevisiae deletion strains, locus YLL026W, stronger effect = lower value 1.03 | S. cerevisiae deletion strains, locus YLL041C, strain sdh2, stronger effect = lower value 1.02 | S. cerevisiae deletion strains, locus YLR027C, strain aat2, stronger effect = lower value 1.01 | S. cerevisiae deletion strains, locus YLR039C, strain RIC1, stronger effect = lower value 1.03 | S. cerevisiae deletion strains, locus YLR058C, strain SHM2, stronger effect = lower value 1 | S. cerevisiae deletion strains, locus YLR102C, strain apc9, stronger effect = lower value 0.995 | S. cerevisiae deletion strains, locus YLR113W, strain HOG1, stronger effect = lower value 0.995 | S. cerevisiae deletion strains, locus YLR221C, strain rsa3, stronger effect = lower value 1.01 | S. cerevisiae deletion strains, locus YLR258W, strain gsy2, stronger effect = lower value 1.01 | S. cerevisiae deletion strains, locus YLR262C, strain YPT6 (second series), stronger effect = lower value 0.997 | S. cerevisiae deletion strains, locus YLR262C, strain YPT6, stronger effect = lower value 1.02 | S. cerevisiae deletion strains, locus YLR268W, strain sec22, stronger effect = lower value 0.975 | S. cerevisiae deletion strains, locus YLR320W, strain mms22, stronger effect = lower value 1.01 | S. cerevisiae deletion strains, locus YLR330W, strain CHS5, stronger effect = lower value 1.01 | S. cerevisiae deletion strains, locus YLR342W, strain FKS1 (second series), stronger effect = lower value 0.976 | S. cerevisiae deletion strains, locus YLR342W, strain FKS1, stronger effect = lower value 1 | S. cerevisiae deletion strains, locus YLR357W, strain rsc2, stronger effect = lower value 1 | S. cerevisiae deletion strains, locus YLR370C, strain arc18, stronger effect = lower value 1.02 | S. cerevisiae deletion strains, locus YLR371W, strain rom2, stronger effect = lower value 1 | S. cerevisiae deletion strains, locus YLR384C, strain iki3, stronger effect = lower value 1.02 | S. cerevisiae deletion strains, locus YLR418C, strain cdc73, stronger effect = lower value 0.986 | S. cerevisiae deletion strains, locus YML016C, strain PPZ1, stronger effect = lower value 0.994 | S. cerevisiae deletion strains, locus YML032C, strain rad52, stronger effect = lower value 0.98 | S. cerevisiae deletion strains, locus YML120C, strain ndi1, stronger effect = lower value 1.01 | S. cerevisiae deletion strains, locus YML124C, strain tub3, stronger effect = lower value 1 | S. cerevisiae deletion strains, locus YMR058W, strain fet3, stronger effect = lower value 0.977 | S. cerevisiae deletion strains, locus YMR078C, strain ctf18, stronger effect = lower value 1 | S. cerevisiae deletion strains, locus YMR125W, strain sto1, stronger effect = lower value 1.01 | S. cerevisiae deletion strains, locus YMR129W, stronger effect = lower value 1.01 | S. cerevisiae deletion strains, locus YMR205C, strain PFK2, stronger effect = lower value 1.04 | S. cerevisiae deletion strains, locus YMR223W, strain ubp8, stronger effect = lower value 0.988 | S. cerevisiae deletion strains, locus YMR231W, strain pep5, stronger effect = lower value 1.02 | S. cerevisiae deletion strains, locus YMR307W, strain GAS1, stronger effect = lower value 0.994 | S. cerevisiae deletion strains, locus YNL067W, strain RPL9B, stronger effect = lower value 1.01 | S. cerevisiae deletion strains, locus YNL071W, strain lat1, stronger effect = lower value 1.02 | S. cerevisiae deletion strains, locus YNL128W, strain TEP1, stronger effect = lower value 1.01 | S. cerevisiae deletion strains, locus YNL153C, strain GIM3, stronger effect = lower value 0.998 | S. cerevisiae deletion strains, locus YNL183C, strain NPR1, stronger effect = lower value 0.95 | S. cerevisiae deletion strains, locus YNL209W, strain ssb2, stronger effect = lower value 1.01 | S. cerevisiae deletion strains, locus YNL233W, strain BNI4, stronger effect = lower value 1 | S. cerevisiae deletion strains, locus YNL248C, strain rpa49, stronger effect = lower value 0.966 | S. cerevisiae deletion strains, locus YNL250W, strain rad50, stronger effect = lower value 0.994 | S. cerevisiae deletion strains, locus YNL271C, strain bni1, stronger effect = lower value 0.984 | S. cerevisiae deletion strains, locus YNL298W, strain CLA4, stronger effect = lower value 0.968 | S. cerevisiae deletion strains, locus YNL307C, strain MCK1, stronger effect = lower value 1.01 | S. cerevisiae deletion strains, locus YNL322C, strain KRE1 (second series), stronger effect = lower value 1.01 | S. cerevisiae deletion strains, locus YNL322C, strain KRE1, stronger effect = lower value 1 | S. cerevisiae deletion strains, locus YNR049C, strain mso1, stronger effect = lower value 1.02 | S. cerevisiae deletion strains, locus YNR052C, strain pop2, stronger effect = lower value 0.995 | S. cerevisiae deletion strains, locus YOL006C, strain TOP1, stronger effect = lower value 1.03 | S. cerevisiae deletion strains, locus YOL012C, strain htz1 0.944 | S. cerevisiae deletion strains, locus YOL147C, strain pex11, stronger effect = lower value 0.991 | S. cerevisiae deletion strains, locus YOR001W, strain rrp6, stronger effect = lower value 1.04 | S. cerevisiae deletion strains, locus YOR061W, strain CKA2, stronger effect = lower value 1 | S. cerevisiae deletion strains, locus YOR069W, strain VPS5, stronger effect = lower value 1.01 | S. cerevisiae deletion strains, locus YOR070C, strain gyp1, stronger effect = lower value 1.01 | S. cerevisiae deletion strains, locus YOR080W, strain dia2, stronger effect = lower value 1.01 | S. cerevisiae deletion strains, locus YOR083W, strain WHI5, stronger effect = lower value 1.02 | S. cerevisiae deletion strains, locus YOR106W, strain vam3, stronger effect = lower value 1.02 | S. cerevisiae deletion strains, locus YOR136W, strain idh2, stronger effect = lower value 1.01 | S. cerevisiae deletion strains, locus YOR144C, strain elg1, stronger effect = lower value 0.996 | S. cerevisiae deletion strains, locus YOR184W, strain ser1, stronger effect = lower value 1 | S. cerevisiae deletion strains, locus YOR231W, strain MKK1, stronger effect = lower value 0.99 | S. cerevisiae deletion strains, locus YOR265W, strain rbl2, stronger effect = lower value 1.02 | S. cerevisiae deletion strains, locus YOR270C, strain vph1, stronger effect = lower value 1.04 | S. cerevisiae deletion strains, locus YOR290C, strain snf2, stronger effect = lower value 1 | S. cerevisiae deletion strains, locus YOR316C, strain cot1, stronger effect = lower value 1.01 | S. cerevisiae deletion strains, locus YPL051W, strain arl3, stronger effect = lower value 0.995 | S. cerevisiae deletion strains, locus YPL055C, strain LGE1, stronger effect = lower value 1.02 | S. cerevisiae deletion strains, locus YPL078C, strain atp4, stronger effect = lower value 1.03 | S. cerevisiae deletion strains, locus YPL106C, strain sse1, stronger effect = lower value 1.02 | S. cerevisiae deletion strains, locus YPL240C, strain hsp82, stronger effect = lower value 1.03 | S. cerevisiae deletion strains, locus YPL241C, strain CIN2, stronger effect = lower value 1 | S. cerevisiae deletion strains, locus YPL256C, strain CLN2, stronger effect = lower value 0.991 | S. cerevisiae deletion strains, locus YPR119W, strain clb2, stronger effect = lower value 1 | S. cerevisiae deletion strains, locus YPR141C, strain kar3, stronger effect = lower value 0.995 | S. cerevisiae deletion strains, locus YPR163C, strain tif3, stronger effect = lower value 1 | S. cerevisiae deletion strains, locus YPR167C, strain met16, stronger effect = lower value 1 | S. cerevisiae deletion strains, strain wtn01, stronger effect = lower value 0.985 | S. cerevisiae strains, strain wild type, stronger effect = lower value 1
